In PubChem BioAssay:
Measured potencies and affinities stand elsewhere. Inconclusive results are not listed. Calls of active or inactive are those of the source. Unless noted, no rule for the calls is given here.

Tests used:
[1] = cytotoxicity in PAX8-dependent RMG-1 cells, dose response, cell-based, cherry-pick (AID 687029;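 active = signal drop whose fitted half-maximal concentration is at most twice the top valid dose, in every test run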;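 also: cells exposed to compound for 96 hours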)
[2] = cytotoxicity in IOSE-T80 ovarian epithelial cells, dose response, selectivity assay for PAX8 inhibitor project, cell-based, cherry-pick (AID 687032;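 active = fitted half-maximal concentration for viability loss no higher than twice the top valid dose, in every repeat run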;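 also: cells exposed to compound for 96 h before reading; 0% = neutral control wells and -100% = 2 µM mitoxantrone kill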)
[3] = non-specific cell cytotoxicity, dose response, cytotoxicity control for PAX8 inhibitor project, plate reader, dry powder samples (AID 743021)
[4] = IOSE-T80 ovarian epithelial cell cytotoxicity, dose response, cytotoxicity control for PAX8 inhibitor project, plate reader, dry powder samples (AID 743045);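 also: 0% = neutral control median and -100% = positive control median; more negative values mean more cell killing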
[5] = A2780 ovarian cancer cell cytotoxicity, dose response, cytotoxicity control, plate reader, dry powder samples (AID 743046);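 also: 0% = neutral control wells and -100% = cytotoxic reference compound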
[6] = NIH:OVCAR-3 ovarian cancer cell cytotoxicity, dose response, PAX8 inhibitor project, plate reader, dry powder samples (AID 743044); conditions: max activity: at 35 µM, stronger effect = lower value unless noted
[7] = IGROV1 ovarian cancer cell cytotoxicity, dose response, PAX8 inhibitor project, plate reader, dry powder samples (AID 743043);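 also: more negative means fewer viable cells or more cytotoxicity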
[8] = cytotoxicity in OVCAR8 ovarian cancer cells, dose response, PAX8 project, cell-based, plate reader, dry powder samples (AID 743197)
[9] = A549 cell cytotoxicity, dose response, cytotoxicity control, plate reader, cherry-pick, antagonist series (AID 743412);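 also: 0% = neutral control wells and -100% = positive control wells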
[10] = HepG2 cell cytotoxicity, dose response, cytotoxicity control, plate reader, cherry-pick, antagonist series (AID 743416);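 also: 0% = neutral control wells and -100% = positive control wells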

Measured: max activity

COc1cccc(-c2ccc3c(c2)[C@H]2[C@H](CCN2C(=O)c2ccccc2F)[C@H](CO)N3C)c1
inactive: [1] | [2] | [3] | [4] | [5]

Cn1nnnc1Sc1ncnc2scc(-c3ccc(F)cc3)c12
inactive: [1] | [2] | [3] | [6]

C[C@@H]1CCCCO[C@@H](CN(C)Cc2ccc(C(F)(F)F)cc2)[C@@H](C)CN([C@@H](C)CO)C(=O)c2cc(NS(=O)(=O)c3ccc(Cl)cc3)ccc2O1
inactive: [1] | [2] | [3] | [4] | [5]

C[C@H]1CCCCO[C@H](CN(C)C(=O)c2ccccc2)[C@@H](C)CN([C@@H](C)CO)C(=O)c2cc(NC(=O)Nc3ccc(C(F)(F)F)cc3)ccc2O1
inactive: [1] | [2] | [3] | [4] | [5]

C[C@H]1CN([C@@H](C)CO)S(=O)(=O)c2ccc(C#Cc3ccc(F)cc3)cc2O[C@H]1CN(C)C(=O)NC1CCCCC1
not listed: [6] | [9] | [10]
inactive: all other assays above

Cc1ccc(S(=O)(=O)Nc2ccc3c(c2)C(=O)N([C@H](C)CO)C[C@@H](C)[C@@H](CN(C)CC2CCCCC2)OCCCC[C@@H](C)O3)cc1
inactive: [1] | [2] | [3] | [4]

COc1ccc(S(=O)(=O)Nc2ccc3c(c2)C(=O)N([C@@H](C)CO)C[C@H](C)[C@@H](CN(C)C(=O)Nc2ccc(C(F)(F)F)cc2)OCCCC[C@@H](C)O3)cc1
inactive: [1] | [2] | [3] | [4]

C[C@H](CO)N1C[C@H](C)[C@@H](CN(C)S(=O)(=O)c2ccccc2)OCCCC[C@H](C)Oc2ccc(NS(=O)(=O)c3ccc(Cl)cc3)cc2C1=O
inactive: [1] | [2] | [3] | [7] | [4] | [8]

C[C@@H]1CN([C@@H](C)CO)C(=O)Cc2cc(NC(=O)Nc3ccccc3)ccc2O[C@H]1CN(C)Cc1ccc(Oc2ccccc2)cc1
inactive: [1] | [2] | [3] | [6] -64.8% | [4] | [5] | [8]

CC(C)CC#Cc1ccc2c(c1)O[C@@H](CN(C)Cc1ccncc1)[C@H](C)CN([C@H](C)CO)S2(=O)=O
inactive: [1] | [2] | [3] | [7] | [5]

C[C@@H]1CCCCO[C@@H](CN(C)Cc2ccc(Cl)c(Cl)c2)[C@H](C)CN([C@@H](C)CO)C(=O)c2cc(NC(=O)Nc3ccc(C(F)(F)F)cc3)ccc2O1
not listed: [6] | [9] | [10]
inactive: all other assays above

COc1ccc(S(=O)(=O)N(C)C[C@H]2Oc3cc(C#CC4CCCC4)ccc3S(=O)(=O)N([C@@H](C)CO)C[C@@H]2C)cc1
inactive: [1] | [2] | [3] | [4]

C[C@@H]1CN([C@H](C)CO)C(=O)c2cc(NS(=O)(=O)c3cccs3)ccc2O[C@@H](C)CCCCO[C@@H]1CN(C)Cc1ccc(Cl)c(Cl)c1
inactive: [1] | [2] | [3] | [4]

C[C@@H]1CN([C@@H](C)CO)S(=O)(=O)c2ccc(C#Cc3ccccc3F)cc2O[C@H]1CN(C)C(=O)c1ccc2c(c1)OCO2
inactive: [1] | [2] | [3] | [4]

Cc1ccc(S(=O)(=O)N(C)C[C@H]2OCCCC[C@H](C)Oc3ccc(NS(=O)(=O)c4ccc(Cl)cc4)cc3C(=O)N([C@H](C)CO)C[C@@H]2C)cc1
inactive: [1] | [2] | [3] | [4] | [5]

Cc1ccc(S(=O)(=O)Nc2ccc3c(c2)C(=O)N([C@@H](C)CO)C[C@H](C)[C@H](CN(C)Cc2ccc(C(F)(F)F)cc2)OCCCC[C@H](C)O3)cc1
inactive: [1] | [2] | [3] | [4] | [5]

C[C@@H]1CN([C@H](C)CO)C(=O)c2cc(NC(=O)Nc3ccc(F)cc3)ccc2O[C@@H](C)CCCCO[C@H]1CN(C)S(=O)(=O)c1ccccc1
not listed: [6] | [9] | [10]
inactive: all other assays above

C[C@@H]1CN([C@@H](C)CO)C(=O)c2c(c3ccccc3n2C)-c2ccccc2CO[C@@H]1CN(C)S(=O)(=O)c1ccc(C(F)(F)F)cc1
inactive: [1] | [2] | [3] | [6] -38.5% | [4] | [5] | [8]

C[C@@H]1CCCCO[C@@H](CN(C)C(=O)Nc2ccc(C(F)(F)F)cc2)[C@H](C)CN([C@H](C)CO)C(=O)c2cc(NS(=O)(=O)c3cccs3)ccc2O1
inactive: [1] | [2] | [3] | [4]

CC(C)CC#Cc1ccc2c(c1)O[C@@H](CN(C)S(=O)(=O)c1ccc(F)cc1)[C@@H](C)CN([C@@H](C)CO)S2(=O)=O
inactive: [1] | [2] | [3] | [4] | [5]

NC(=NCCCCCCN=C(N)/N=C(\N)Nc1ccc(Cl)cc1)/N=C(\N)Nc1ccc(Cl)cc1
inactive: [1] | [2] | [3] | [4]

COc1ccccc1C#Cc1ccc([C@H]2[C@H](C#N)N(C(=O)C3CCC3)[C@H]2CO)cc1
inactive: [1] | [2] | [7] | [5]

Cc1ccc2nc(-c3ccc(Br)cc3)cn2c1
inactive: [1] | [2] | [9] | [10]

CCCC#Cc1ccc([C@H]2[C@@H](C#N)N(C(=O)C3CCCCC3)[C@H]2CO)cc1
inactive: [1] | [2] | [7] | [4]

Cn1cnc(S(=O)(=O)N2C[C@@H]3N[C@H](C2)C3c2ccc(-c3ccccc3F)cc2)c1 (some centres undefined)
inactive: [1] | [2] | [3] | [5]

C[C@@H]1CCCCO[C@H](CN(C)Cc2ccc(Cl)c(Cl)c2)[C@@H](C)CN([C@@H](C)CO)C(=O)c2cc(NS(=O)(=O)c3ccccc3)ccc2O1
inactive: [1] | [2] | [4] | [5] | [8]

C[C@@H]1CN([C@@H](C)CO)S(=O)(=O)c2ccc(C#Cc3ccccc3F)cc2O[C@H]1CN(C)C(=O)Cc1ccccc1
inactive: [1] | [2] | [7] | [4] | [5]

C[C@H](CO)N1C[C@H](C)[C@H](CN(C)Cc2ccc(C(=O)Nc3ccccc3N)cc2)Oc2ccc(N(C)C)cc2C1=O
inactive: [1] | [2] | [3] | [5]

O=C(C1CC1)N1C[C@@H]2N[C@H](C1)C2c1ccc(-c2cccc(F)c2)cc1 (some centres undefined)
inactive: [1] | [2] | [3] | [5]

C[C@H](CO)N1C[C@H](C)[C@H](CN(C)Cc2ccc3c(c2)OCO3)OCCCC[C@H](C)Oc2ccc(NC(=O)Nc3ccc(C(F)(F)F)cc3)cc2C1=O
inactive: [1] | [2] | [7] | [6] -20.3% [at 0.26 µM, stronger effect = lower value] | [4] | [5] | [8]

COc1ccc(S(=O)(=O)Nc2ccc3c(c2)C(=O)N([C@@H](C)CO)C[C@@H](C)[C@H](CN(C)Cc2ccc(C(F)(F)F)cc2)OCCCC[C@H](C)O3)cc1
inactive: [1] | [2] | [7] | [6] -37.4% | [4] | [5] | [8]

COc1ccc(S(=O)(=O)Nc2ccc3c(c2)C(=O)N([C@H](C)CO)C[C@H](C)[C@@H](CN(C)S(=O)(=O)c2ccc(Cl)cc2)OCCCC[C@H](C)O3)cc1
inactive: [1] | [2] | [4]
